Experimental data: PubChem BioAssay (NCI)
Compounds without any hit were thinned out: in the full panel of roughly 83,000, 20% have a hit.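 In brief: 96-well plates, 48 h treatment, single concentration, percent growth endpoint.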 Calls of active or inactive are those of the source. Rule for the calls: active = growth percent below 10; inactive = the rest.

system: DU-145 prostate; assay: NCI-60 one-dose screen, 48 h (100 = growth as untreated, 0 = no growth, -100 = all killed); settings: 10 µM unless noted

Row | Compound | growth
1 | Nc1ccc(-c2ccc(N)c(S(=O)(=O)O)c2)cc1S(=O)(=O)O | 109% (inactive)
2 | COC(=O)c1cc([N+](=O)[O-])cc([N+](=O)[O-])c1Cl | 66.1% (inactive)
3 | CCCCCCCCCCCCN1C(C)=CS/C1=C\C=C\c1scc(C)[n+]1CCCCCCCCCCCC | 43% (inactive)
4 | O=C1CSC(=S)N1Cc1cccnc1 | 25% (inactive)
5 | CCC[CH2][Sn]1([CH2]CCC)[O]C2C(CO)OC(n3ccc(N)nc3=O)C2[O]1 (configuration not stated) | 2.15% (active)
6 | CCCCCCCCCCCC[N+]1(CCCCCCCCCCCC)CCCC(C)C1 (configuration not stated) | -83.8% (active)
7 | CN(C)c1ccc(/C=C/c2ccnc3ccccc23)cc1 | 78.1% (inactive)
8 | CCCCCCCCCCCCNCCCc1ccccc1 | 84% (inactive)
9 | CC(=O)Nc1ccc(C(=O)CCl)cc1 | 66% (inactive)
10 | O=C1C=CC(O)=CC1=P(c1ccccc1)(c1ccccc1)c1ccccc1 | 114% (inactive)
11 | Oc1ccccc1N=Cc1ccccc1 | 83.5% (inactive)
12 | CCCCOS(=O)(=O)c1ccccc1 | 112% (inactive)
13 | O=[N+]([O-])c1cc(-c2ccccc2)c(O)c([N+](=O)[O-])c1 | 107% (inactive)
14 | CCCCCCC1N=C(N)N=C(N)N1c1cccc(Cl)c1 (configuration not stated) | 34.3% (inactive)
15 | O=[n+]1c2ccccc2n([O-])c2cc(Cl)ccc21 | 94.9% (inactive)
16 | N#CC1c2ccccc2C=CN1C(=O)CCCl (configuration not stated) | 77.7% (inactive)
17 | CN(Cc1ccccc1)c1ccc(SC#N)cc1 | 103% (inactive)
18 | O=[N+]([O-])C=C(c1ccccc1)c1ccccc1 | 87.7% (inactive)
19 | CC1CC(C)(C)OB(OC(C)CC(C)(C)OB2OC(C)CC(C)(C)O2)O1 (configuration not stated) | 102% (inactive)
20 | CCCCCCCCCCCC[n+]1ccccc1 (tested in a mixture with another compound) | 11.7% (inactive)

system: K-562 leukemia; assay: as above; settings: 10 µM unless noted

Row | Compound | growth
21 | Cc1ccc(Nc2ccc(O)c3c2C(=O)c2c(O)ccc(Nc4ccc(C)cc4)c2C3=O)cc1 | 115% (inactive)
22 | CCOc1ccc2c(c1)/C(=C\C=C\C1CC(C)C3CC(OCC)CCC3N1CC)CC(C)N2CC (configuration not stated) | 4.61% (active)
23 | COc1ccc(C(Cn2ccnc2)Sc2ccc(Cl)c(Cl)c2)cc1 (configuration not stated) | 56.2% (inactive)
24 | Oc1ccc(Cl)cc1C(c1cc(Cl)ccc1O)C(Cl)(Cl)Cl | 4.51% (active)
25 | CCc1cccc(CC)c1N1C(=O)C=CC1=O | 23.8% (inactive)
26 | CCCC[n+]1c(/C=C\c2c(OC)cc(OC)cc2OC)ccc2ccccc21 | 0.911% (active)
27 | Cc1nn(CCO)c(C)c1N=[N+]([O-])c1c(C)nn(CCO)c1C | -31.8% (active)
28 | O=C1C(=O)c2cccnc2-c2ncccc21 | -23.4% (active)
29 | COC(=O)c1ccc(=O)c2nc3/c(=C/O)c(O)cc(=O)c3[nH]c12 | 7.14% (active)
30 | COc1cc(OC)c(/C=C/c2c3ccccc3cc[n+]2C)c(OC)c1 | 5.35% (active)
31 | CC(C)(C)CC(C)(C)c1ccc(OCCOCCSC(=N)N)cc1 | 3.14% (active)
32 | CC(=O)C1Cc2ccccc2C1=O (configuration not stated) | 116% (inactive)
33 | O=C1C=C(Cl)C(=O)c2ccccc21 | 24.2% (inactive)
34 | CCCOC(=O)c1nc(N(CC2CCCCC2)C(=O)NC)sc1/N=C/c1ccccc1 | 2.2% (active)
35 | Cc1nc([N+](=O)[O-])c(Sc2nncc(-c3ccccc3)n2)n1C | 89.7% (inactive)
36 | Cc1nnc(N/N=C/c2ccc([N+](=O)[O-])o2)[nH]c1=O | 10.7% (inactive)
37 | CC12CCC(O)CC1=CCC1C2CCC2(C)C3=NN=CC3CC12 (configuration not stated) | 61.1% (inactive)
38 | Nc1ccc(-c2ccc(N)c(S(=O)(=O)O)c2)cc1S(=O)(=O)O | 118% (inactive)
39 | COC(=O)c1cc([N+](=O)[O-])cc([N+](=O)[O-])c1Cl | 15.2% (inactive)

Row | Compound | growth
40 | CCCCCCCCCCCCN1C(C)=CS/C1=C\C=C\c1scc(C)[n+]1CCCCCCCCCCCC | 4.52% (active)
41 | O=C1CSC(=S)N1Cc1cccnc1 | 7.08% (active)
42 | CCC[CH2][Sn]1([CH2]CCC)[O]C2C(CO)OC(n3ccc(N)nc3=O)C2[O]1 (configuration not stated) | -17.7% (active)
43 | CCCCCCCCCCCC[N+]1(CCCCCCCCCCCC)CCCC(C)C1 (configuration not stated) | -79.1% (active)
44 | CN(C)c1ccc(/C=C/c2ccnc3ccccc23)cc1 | 25.1% (inactive)
45 | CCCCCCCCCCCCNCCCc1ccccc1 | 2.28% (active)
46 | CC(=O)Nc1ccc(C(=O)CCl)cc1 | 1.75% (active)
47 | O=C1C=CC(O)=CC1=P(c1ccccc1)(c1ccccc1)c1ccccc1 | 88.8% (inactive)
48 | Oc1ccccc1N=Cc1ccccc1 | 48.6% (inactive)
49 | CCCCOS(=O)(=O)c1ccccc1 | 106% (inactive)
50 | O=[N+]([O-])c1cc(-c2ccccc2)c(O)c([N+](=O)[O-])c1 | 68.9% (inactive)
51 | CCCCCCC1N=C(N)N=C(N)N1c1cccc(Cl)c1 (configuration not stated) | 20.1% (inactive)
52 | O=[n+]1c2ccccc2n([O-])c2cc(Cl)ccc21 | 45.3% (inactive)
53 | N#CC1c2ccccc2C=CN1C(=O)CCCl (configuration not stated) | 32.3% (inactive)
54 | CN(Cc1ccccc1)c1ccc(SC#N)cc1 | 31.8% (inactive)
55 | O=[N+]([O-])C=C(c1ccccc1)c1ccccc1 | 29.4% (inactive)
56 | CC1CC(C)(C)OB(OC(C)CC(C)(C)OB2OC(C)CC(C)(C)O2)O1 (configuration not stated) | 96.1% (inactive)
57 | CCCCCCCCCCCC[n+]1ccccc1 (tested in a mixture with another compound) | -33.3% (active)
